Measured values: PubChem BioAssay AID2384 (Southern Research Specialized Biocontainment Screening …, 2010)
Hit rate of the full screen: of about 2,300 compounds, about 1,100 (48%) were called active. The rule behind the calls is not given here. So high a share suggests a set chosen from earlier hits. The list shows a part of the results. Entries with a potency or affinity are not part of this list.

Experiment: inhibitors in S. typhi counter-screen strain, dose response, counter-screen for PhoP regulon inhibitor project, fluorescence, 4 h (AID 2384)
Conditions: S. typhi GFP reporter counter-screen; series mostly up to 150 µM

| SMILES | inhibition |
| --- | --- |
| CCNc1nc(N)nc(Oc2ccc(OCCOc3ccc(Cl)cc3Cl)nn2)n1 | inactive |
| COc1cc(/C=C/C(=O)O)cc2c1OCCO2 | inactive |
| CCCC(CCC)C(=O)NCCN1CCOCC1 | inactive |
| CCn1nccc1C(=O)Nc1cc(Cl)cc(Cl)c1 | inactive |
| CCOC(=O)/C=C1/N(C)c2ccccc2C1(C)C | inactive |
| O=Cc1ccc(O)cc1O | inactive |
| CCCOc1ccc(-c2cn3ccccc3n2)cc1 | inactive |
| Cc1ccc(-c2noc(CN3CCCCC3)n2)cc1 | inactive |
| Cc1ccc2nsnc2c1S(=O)(=O)NCc1ccc2c(c1)OCO2 | inactive |
| Cc1[nH]nc2c1C(c1ccc(-c3ccccc3C#N)o1)C(C#N)=C(N)O2 (stereo not given) | inactive |
| O=C(NCc1cccnc1)c1ccc(COc2ccc(Cl)cc2)cc1 | inactive |
| COc1ccc(NC(=O)CN(C)S(=O)(=O)c2ccc(Cl)cc2)cc1Cl | inactive |
| Cn1cc(S(=O)(=O)NCC2CCCO2)c(=O)n(C)c1=O (stereo not given) | inactive |
| C[C@]1(OC(=O)/C=C/c2ccccc2)C[C@@H](O)[C@]2(O)C=CO[C@@H](O[C@@H]3O[C@H](CO)[C@@H](O)[C@H](O)[C@H]3O)[C@@H]21 | inactive |
| CC(=O)c1cccc(NC(=S)NNC(=O)c2ccco2)c1 | inactive |
| O=C(/C=C/c1ccccc1)NNC(=O)c1ccco1 | inactive |
| O=C(/C=C/c1ccco1)NC(=S)Nc1cccc(-c2nc3ccccc3o2)c1 | inactive |
| O=C(NC(=S)Nc1c(F)cc(F)cc1Br)c1ccc2c(c1)OCCO2 | inactive |
| COc1ccc(C(C(=O)Nc2ccc(C(C)C)cc2)N(Cc2ccco2)C(=O)CC2NC(=O)NC2=O)cc1 (stereo not given) | inactive |
| Nc1nc(=S)c2[nH]cnc2[nH]1 | inactive |
| COc1ccc(C2C3=C(CC(C)(C)CC3=O)Nc3cc4c(cc32)OCO4)cc1 (stereo not given) | inactive |
| O=C(CSc1ccccc1)N1CCC(N2CCC(C(=O)N3CCCC3)CC2)CC1 | inactive |
| C[C@@H](C(=O)NC1CCCC1)N1C(=O)N2CCc3c([nH]c4ccccc34)[C@@]2(C)C1=O | inactive |
| CCOC(=O)c1cccc(NC(=O)C2CCC(CNc3c(N4CCOCC4)c(=O)c3=O)CC2)c1 (stereo not given) | inactive |

| SMILES | inhibition |
| --- | --- |
| CC(=O)C1=C(O)C(=O)N(CCN2CCOCC2)C1c1ccccc1 (stereo not given) | inactive |
| CCN1CCN(c2cc(C)c3cc(NC(=S)N4CCN(c5ccccc5F)CC4)ccc3n2)CC1 | inactive |
| COc1ccc(C(=O)N2CCN(C(=O)Cc3ccccc3)CC2)cc1OC | inactive |
| CCc1ccc(C(=O)CC2(O)C(=O)N(CN3CCOCC3)c3ccccc32)cc1 (stereo not given) | inactive |
| O=C(c1cccs1)N1CCC(N2CCN(c3ccccc3)CC2)CC1 | inactive |
| O=C(C[n+]1cn(C(F)F)c2ccccc21)c1ccc(Br)cc1 | inactive |
| CCN1CCN(C2=C(NS(=O)(=O)c3ccc(Br)cc3)C(=O)c3ccccc3C2=O)CC1 | inactive |
| Cn1c(=NC(=O)COc2ccccc2)sc2cccc(F)c21 | inactive |
| Cc1cc(NC(=O)/C=C/C(=O)N(c2ccccc2C)C(C(=O)NC2CCCC2)c2ccc(F)cc2)no1 (stereo not given) | inactive |
| CC(=O)c1c(N2CCN(c3cccc(Cl)c3)CC2)nc(=S)n(-c2ccccc2)c1C | inactive |
| Cc1ccc(NC(=O)c2cc(NC(=O)CCCC(=O)O)ccc2Cl)cc1Cl | inactive |
| CCc1cccc(NC(=O)CSC2=NS(=O)(=O)c3ccccc32)c1 | inactive |
| NC(=O)SCC(=O)Nc1ccc(Cl)c(Cl)c1 | inactive |
| O=C(Cc1ccccc1)NCC(=O)Nc1cccc(Cl)c1 | inactive |
| O=C(Nc1ccc(Cl)cc1)N1CCOC12CCC1(CC2)OCCO1 | inactive |
| O=C(COc1ccc(Cl)cc1)Nc1cccc(-c2ccc3nncn3n2)c1 | inactive |
| CCOC(=O)c1ccc(NC(=O)CSC(=S)N2CCOCC2)cc1 | inactive |
| Cc1cnc(C(=O)OCC(=O)Nc2cccc(Cl)c2)cn1 | inactive |
| O=C(Cn1nc(Cc2ccncc2)c2ccccc2c1=O)Nc1cccnc1Cl | inactive |
| CCCN(C(=O)CSc1nc2ccccc2n1CC)C1CCS(=O)(=O)C1 (stereo not given) | inactive |
| O=C(Nc1ccc2c(c1)OCCO2)C1CCCN1C(=O)Nc1ccc(F)cc1 (stereo not given) | inactive |
| c1cnc2nc(-c3ccc4c(c3)OCO4)cn2c1 | inactive |
| Clc1ccc(Cn2cccc2C2=NCCO2)cc1 | inactive |
| COc1ccc(-c2nnc(SC(C)C(=O)Nc3nccs3)n2Cc2ccccc2)cc1OC (stereo not given) | inactive |

| SMILES | inhibition |
| --- | --- |
| CN(C)C(=O)CSc1nnc(Cc2ccc([N+](=O)[O-])cc2)o1 | inactive |
| COc1ccc(N(CC(=O)N2c3ccccc3CC2C)S(=O)(=O)c2c(C)noc2C)cc1 (stereo not given) | inactive |
| Cc1ccc(/C=N/NC(=O)Cc2cccn2C)cc1 | inactive |
| CCOC(=O)c1[nH]c2ccc(Cl)cc2c1NC(=O)c1nonc1C | inactive |
| Cc1cc(Cl)ccc1OCC(=O)N/N=C/c1ccncc1 | inactive |
| O=C(N/N=C/c1ccc(O)cc1O)C(=O)N/N=C/c1ccc(O)cc1O | inactive |
| Cc1oc(/N=C/c2ccc(O)cc2O)c(C#N)c1C | inactive |
| O=C(N/N=C/c1ccc(N2CCOCC2)cc1)c1ccc(O)cc1 | inactive |
| CN(CC(=O)Nc1ccc(F)c(F)c1F)c1cnccn1 | inactive |
| C[C@@H](NC(=O)[C@@H]1Cc2ccccc2CN1)C(=O)NCC1CCCO1 (stereo not given in full) | inactive |
| CCCOc1ccc(C2C(C(=O)c3ccc(C)o3)=C(O)C(=O)N2CCCn2ccnc2)cc1 (stereo not given) | inactive |
| C=CCNc1nc(-c2ccccc2)nc(-n2ccnc2)n1 | inactive |
| c1ccc2c(c1)CCN(c1nc3ccccc3n3cnnc13)C2 | inactive |
| CC1(NC(=O)NCCCCCCNC(=O)NC2(C)CCS(=O)(=O)C2)CCS(=O)(=O)C1 (stereo not given) | inactive |
| O=c1[nH]n(-c2ccccc2)c(=O)c2ccccc12 | inactive |
| O=c1c2ccccc2[nH]c2ccc(F)cc12 | inactive |
| COc1ccc(N=Cc2c(O)n(CC3CCCO3)c(=O)[nH]c2=O)cc1 (stereo not given) | inactive |
| Cc1cccc(N2CCN(C(=O)C3CCN(c4nnc(-n5cccc5)s4)CC3)CC2C)c1 (stereo not given) | inactive |
| Cc1nn(C)c(C)c1NC(=O)c1ccc(S(=O)(=O)N(C)C)cc1 | inactive |
| Cc1cc(-c2nc3ccccc3o2)c2ccccc2n1 | inactive |
| CC(C)(C)Nc1c2ccccc2nc2ccccc12 | inactive |
| COc1ccccc1Nc1cc(C(=O)NCc2cccnc2)c2ccccc2n1 | inactive |
